Screening data: PubChem BioAssay, National Center for Advancing Translational Sciences (NCATS)
Pf growth 96h: Primary qHTS for delayed death inhibitors of the malarial parasite plastid, 96 hour incubation | Potency, µM (highest dose often 28.7 µM), for inactives: at the top dose activity change, negative = inhibition, actives largely listed as inhibitors | 320,000 tested, 6.9% active | P. falciparum luciferase reporter growth, 96 h; note: potency is the fitted concentration of half-maximal effect; % is set by controls: 0 for no effect and ±100 for the full control effect
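Erythrocytes infected with luciferase-expressing P. falciparum were dispensed at 2% hematocrit and 0.05% parasitemia (final), then incubated with compounds 96 hours at 37 C in 5% CO2. Luminescence after detection reagent addition reported growth.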
Pf growth 48h: Primary qHTS for delayed death inhibitors of the malarial parasite plastid, 48 hour incubation; AID 504832, 2011; Potency, µM (titrated, usually from 28.7 µM), inactives show at the top dose activity change, negative = inhibition, actives largely listed as inhibitors; P. falciparum luciferase growth in erythrocytes, 48 h; 310,000 tested, 5.9% active; note: potency is the fitted concentration of half-maximal effect; % is set by controls: 0 for no effect and ±100 for the full control effect
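Firefly luciferase activity from engineered P. falciparum reports growth; inhibitors lower the luminescent signal. Cultures contained 2% hematocrit erythrocytes at 0.1% final parasitemia.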
Cycloheximide cs: Cycloheximide Counterscreen for Small Molecule Inhibitors of Shiga Toxin; cell reporter, cycloheximide protein synthesis inhibition counterscreen; max response, %; 300,000 tested, 12% active; AID 2314, 2010; in the data active = max response mostly above about 13%, no sharp cut-off; inactive = mostly below about 14%; note: read at 38.3 µM for the half of the compounds with a filed dose; 0% is about no effect
Shiga inhibitor: A qHTS for Small Molecule Inhibitors of Shiga Toxin; inhibition, % at 38.7 µM; 290,000 tested, 9.2% active; Vero cells, Shiga toxin protein synthesis inhibition reporter; in the data active = inhibition mostly above about 28%, no sharp cut-off; inactive = mostly below about 43%; note: 0% is about no effect
HCV inhibitor: qHTS Assay for Inhibitors of Hepatitis C Virus (HCV) | 340,000 tested, 3.4% active | Huh7.5.1 HCVcc-Cre infection, luciferase reporter, 44 h | Potency, µM (doses to about 41.8 µM), inactives show at the highest dose activity change, negative = inhibition, most hits filed as inhibitors | AID 651820, 2012; note: potency is the fitted concentration of half-maximal effect; % is set by controls: 0 for no effect and ±100 for the full control effect
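Luciferase read-out (15 sec integration) after a 15 min room-temperature substrate step quantifies HCVcc-Cre infection. Cells, 1,000 per well, had compound added 4 h post-plating, then virus at ~0.5 moi, and were cultured 44 h.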
HCMV antiviral: qHTS Assay for inhibitors of the human cytomegalovirus (HCMV); HFF cells, HCMV-luciferase reporter, 72 h; hits give low values; activity change, negative = inhibition, % at 57.5 µM; 410,000 tested, 4.5% active; AID 1259415, 2018; in the data active = activity change below about -60%; inconclusive = no clear call, values can overlap the other calls; inactive = above about -39%; note: % is set by controls: 0 for no effect and ±100 for the full control effect
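Cell-based, HFFs, 1000 cells/well, 16 h 37C; cpds in DMSO + HCMV-luc, MOI 1 PFU/cell; 72 h 37C; OneGlo luminescence after 5 min RT; norm. to buffer vs Salinomycin 10uM.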
* = called active by the depositor; ? = inconclusive; . = no result given; [ ] = remark or other dose. Compounds with a hit are over-represented: about 21% of the library has one in this group of screens. Unless noted, calls come from the whole dose curve; as a rule, active = well fitted inhibition curve with a large enough effect; inconclusive = small, poorly fitted or top-dose-only effect, or another doubt; inactive = no such curve, though single readings can be large or run the other way.

SMILES | Pf growth 96h | Pf growth 48h | Cycloheximide cs | Shiga inhibitor | HCV inhibitor | HCMV antiviral
COc1ccc(C2c3c(n(C)c4ccccc34)C(=O)N2CC(=O)Nc2ccc(C)cc2Cl)cc1 (configuration not stated) | . | . | . | . | . | 0.0
Cc1cccc(N2CCN(S(=O)(=O)c3ccc4c(c3)CCCN4C(=O)C3CCC3)CC2)c1C | -1.5% | ? | -5.6 | -5.5 | 14.1µM* | ?
CC(=O)N1CCN(C(=O)CCc2cc(C(C)(C)C)c(O)c(C(C)(C)C)c2)CC1 | 13.1µM* | ? | -2.7 | -23.6 | ? | 2.7
CCOc1ccc(NS(=O)(=O)c2ccc(NC(=S)NC(C)=O)cc2)cc1 | 3.7µM* | ? | -1.3 | -10.7 | ? | -62.2*
Cc1cc(C)nc(SCC(=O)c2ccc(F)c(C)c2)n1 | -10.7% | ? | 10.6* | 22.1 | 1.9% | 1.1
Cc1ccc(-c2nc(SCC(=O)Nc3cc(S(=O)(=O)N4CCCCC4)ccc3Cl)n[nH]2)cc1 | ? | 10.6% | 17.2* | 3.0 | ? | 6.5
O=C(CSc1ccc2c(c1)OCCO2)Nc1ncccc1O | 54.4% | 59.6% | . | . | -6.5% | 6.8
COc1ccc(CN(C(=S)Nc2ccccc2)C2CC(=O)N(c3ccc(F)cc3)C2=O)cc1 (configuration not stated) | ? | ? | 31.1* | 35.1 | 6.3% | 19.7
C=C1N(S(=O)(=O)C(F)(F)F)CCC12CN(C)c1ccccc12 (configuration not stated) | . | . | . | . | . | 3.5
Brc1ccc(CSc2ccc3nnc(-c4ccccn4)n3n2)cc1 | 2.94µM* | 2.62µM* | -5.4 | -12.1 | -17.0% | 50.5
O=C(CN1CCN(C(=O)c2ccco2)CC1)Nc1cccc(S(=O)(=O)N2CCCC2)c1 | 10.4µM* | ? | . | . | -7.8% | -12.4
CCOC(=O)N1CCN(C(=O)c2cn(CC(C)C)c(=O)c3c2c2ccccc2n3C)CC1 | 34.2% | 10.4µM* | -7.3 | 39.2 | 6.4% | 39.8
O=C(COC(=O)CN1C(=O)NC2(CCCC2)C1=O)Nc1c(Cl)cccc1C(F)(F)F | 19.4% | 12.5% | . | . | 1.1% | -7.1
CCc1cccc(C)c1NC(=O)Cn1ccn(-c2ccc(F)cc2)c(=O)c1=O | . | . | . | . | . | 4.9
COc1cccc(C(N)=O)c1 | . | . | . | . | 3.7% | 28.0
COc1cccc(CNC2CCCc3ccccc32)c1OC (configuration not stated) | 2.94µM* | -8.6% | -4.9 | -12.0 | -1.3% | -21.9
CN1CCN(NC(=O)CSc2ccc(Cl)cc2Cl)CC1 | 8.9% | ? | -3.4 | -13.8 | 5.8% | -28.0
O=C(O)c1cccc(S(=O)(=O)NCCc2ccccc2)c1 | 6.3% | 7.8% | -2.5 | -10.7 | 18.9% | -3.4
Cc1ccccc1-n1c(SCC(=O)Nc2ccccc2)nc2nc3c(cc2c1=O)CCCC3 | 45.8% | ? | -2.9 | -9.6 | ? | -79.7*
Cc1ccccc1OCC(=O)NCC(c1cccs1)N1CCOCC1 (configuration not stated) | -13.6% | -13.4% | . | . | ? | -22.3
N#CC1=C(N)Oc2cc(O)ccc2C1c1ccncc1 (configuration not stated) | 9.28µM* | 0.3% | -0.7 | -19.9 | 26.4% | 14.3
CN(C)c1c(F)cc(C(=O)NCc2ccccc2)cc1F | 42.1% | 91.9% | 20.0* | 5.1 | 3.9% | 23.7
CCC(CC)NC(=O)Cc1ccc(F)cc1 | 9.5% | 2.7% | -3.1 | -10.9 | 12.8% | 38.7
NC1=NC2OC(CO)C(O)C2O1 (configuration not stated) | . | . | . | . | . | -7.7
CCCCN(c1ccccc1)S(=O)(=O)c1ccc2c(c1)CC(C)N2C(=O)C1CC1 (configuration not stated) | . | . | . | . | . | -20.5
SMILES | Pf growth 96h | Pf growth 48h | Cycloheximide cs | Shiga inhibitor | HCV inhibitor | HCMV antiviral
CCCC(C)NC(=O)c1ccc2[nH]c3c(c2c1)CC(C)CC3 (configuration not stated) | 3.29µM* | 4.65µM* | 27.8* | 48.7 | ? | 6.2
O=C(NCc1cccs1)Nc1cccs1 | 40.9% | 45.8% | 38.1* | 33.4* | -0.9% | 31.1
Cc1cccc2nc(CSc3nnc(N)s3)cn12 | 34.5% | 72.7% | 22.1* | 65.2* | 6.5% | 211.8
CCOC(=O)c1ccc(NC(=O)c2nc[nH]c2C(=O)N2CCc3ccccc3C2)cc1 | ? | ? | -3.3 | 2.0 | 5.7% | 6.2
CCc1ccc(N2C(=O)C3CCCN3C2=S)cc1 (configuration not stated) | 16.2% | ? | 12.6 | 51.6* | 8.7% | 20.5
COc1ccc(C/C(N)=N/OC(=O)Cc2ccc(OC)c(OC)c2)cc1 | 0.1% | -7.5% | 0.6 | 24.0 | 5.7% | 11.5
O=C(NNS(=O)(=O)c1ccccc1)C1CCCCC1 | 49.7% | 12.6% | -3.8 | -3.4 | -3.9% | -10.1
CC1(CCc2ccccc2)NC(=O)N(CC(=O)Nc2c(F)cccc2F)C1=O (configuration not stated) | . | . | . | . | 12.2% | 14.2
Cc1ccc(C(=O)Nc2nnc(C)s2)o1 | 10.7% | . | 9.9 | -3.4 | -1.9% | 5.2
Cc1ccc(-c2ccc(=O)n(CC(=O)NCC3COCCO3)n2)cc1 (configuration not stated) | 48.7% | 33.8% | 2.5 | -0.7 | 12.4% | -28.0
Cc1nn(-c2ccccc2)c(C)c1CCC(=O)O | 0.0% | 2.2% | 42.3* | 89.9* | 16.2% | 84.8
Cc1ccc(C(=O)Oc2oc(-c3ccco3)nc2C=Nc2ccccc2)cc1 | 86.9% | 145.5% | 31.4* | 89.1* | . | .
O=[N+]([O-])c1ccccc1N/N=C\c1ccccc1F | 149.8% | 434.9% | 48.3* | 50.9* | 1.6% | 70.1
Cc1ccc(CC(=O)NCc2nc(-c3ccccc3)no2)cc1 | . | . | . | . | . | -4.8
COC(=O)c1ccccc1NC(=O)CCCOc1cc(=O)n(C)c2ccccc12 | . | . | . | . | . | -99.4*
O=C(NC(=O)N1CCCc2ccccc21)c1ccccc1 | ? | -14.4% | 8.3 | -2.3 | -6.7% | 14.0
CCCCNS(=O)(=O)c1ccc(NC(=O)c2c(-c3ccccc3Cl)noc2C)cc1 | 5.22µM* | . | -5.7 | -18.9 | . | .
CC1=C(C(=O)OCc2ccccc2)C(c2cccc([N+](=O)[O-])c2)NC(=O)N1CCCCCC(=O)O (configuration not stated) | 10.4µM* | ? | -4.4 | -17.6 | -11.2%[8.37 µM] | -7.6
O=C(NCc1nnnn1-c1ccc(F)cc1)c1cc2ccccc2o1 | . | . | . | . | . | 1.2
O=C(CCCSc1ccccc1)Nc1ccc(Cl)c(S(=O)(=O)N2CCOCC2)c1 | 10.4µM* | 13.1µM* | . | . | ? | 0.0
Cc1c(C(=O)Nc2nnc(C(F)(F)F)s2)oc2ccccc12 | 31.7% | 17.5% | 0.7 | 9.2 | . | -84.5*
Cn1c(=O)cc(OCC(=O)NCCCN2CCN(c3ccccc3F)CC2)c2ccccc21 | ? | . | -5.5 | -14.3 | -24.0% | ?
COc1cc(/C=C(\C#N)C(N)=O)ccc1OCc1c(C)no[n+]1[O-] | 0.0% | -15.4% | 0.9 | -1.7 | 7.4% | -22.8
